According to the supplement of paper PMC11732987, “Enantioselective OTUD7B fragment discovery through chemoproteomics screening and high-throughput optimisation” (Communications Chemistry, 2025):

What was measured:
Assay in all cases: log2 ratio of Biotin-Ahx-Ub-VS probe labelling (fragment/DMSO); higher = less target engagement (more negative = stronger competition), active = hit call of the paper (q ≤ 0.05, log2 ratio ≤ -1)
Settings in all cases: compound concentration: 200 uM; treatment time: 3 h
[1] = target: T1, USP42 (UniProt Q9H9J4)
T1 sequence (whole entry): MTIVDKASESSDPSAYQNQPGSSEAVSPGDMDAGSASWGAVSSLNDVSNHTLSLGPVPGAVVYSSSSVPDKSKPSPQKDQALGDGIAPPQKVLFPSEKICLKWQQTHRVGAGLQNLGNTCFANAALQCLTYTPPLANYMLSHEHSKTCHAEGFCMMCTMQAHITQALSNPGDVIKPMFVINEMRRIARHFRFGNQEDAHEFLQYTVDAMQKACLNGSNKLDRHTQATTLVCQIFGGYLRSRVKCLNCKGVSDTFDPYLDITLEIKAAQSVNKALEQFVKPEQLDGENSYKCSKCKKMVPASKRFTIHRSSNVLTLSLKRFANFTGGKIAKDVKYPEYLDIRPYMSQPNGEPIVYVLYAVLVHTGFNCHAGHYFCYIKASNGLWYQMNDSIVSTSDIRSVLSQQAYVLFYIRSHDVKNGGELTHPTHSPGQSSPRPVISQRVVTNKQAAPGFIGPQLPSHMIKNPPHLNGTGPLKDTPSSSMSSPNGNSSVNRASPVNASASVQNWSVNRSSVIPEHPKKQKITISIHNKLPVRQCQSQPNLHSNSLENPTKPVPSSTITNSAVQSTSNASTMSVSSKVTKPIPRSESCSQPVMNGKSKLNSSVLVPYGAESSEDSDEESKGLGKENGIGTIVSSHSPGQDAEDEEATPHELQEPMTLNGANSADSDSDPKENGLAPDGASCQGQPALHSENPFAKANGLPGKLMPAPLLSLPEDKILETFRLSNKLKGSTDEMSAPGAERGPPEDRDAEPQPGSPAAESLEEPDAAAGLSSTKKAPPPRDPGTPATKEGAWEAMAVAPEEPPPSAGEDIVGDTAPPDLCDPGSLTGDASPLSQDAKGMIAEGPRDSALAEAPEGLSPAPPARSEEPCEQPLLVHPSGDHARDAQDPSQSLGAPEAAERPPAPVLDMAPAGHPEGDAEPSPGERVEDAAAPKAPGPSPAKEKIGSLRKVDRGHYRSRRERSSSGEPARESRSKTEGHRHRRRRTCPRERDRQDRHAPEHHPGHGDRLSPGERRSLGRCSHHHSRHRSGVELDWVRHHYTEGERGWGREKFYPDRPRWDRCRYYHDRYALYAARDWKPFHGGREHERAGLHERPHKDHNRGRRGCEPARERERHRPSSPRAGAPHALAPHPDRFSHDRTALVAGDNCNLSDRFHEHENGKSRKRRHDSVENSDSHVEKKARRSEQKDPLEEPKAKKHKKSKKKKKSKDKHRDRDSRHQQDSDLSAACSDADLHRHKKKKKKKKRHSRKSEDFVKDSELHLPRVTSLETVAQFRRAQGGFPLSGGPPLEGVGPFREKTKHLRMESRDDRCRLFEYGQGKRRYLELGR
In short: (§1)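 HEK293T lysate in Tris/CHAPS/IGEPAL buffer with protease inhibitors (495 µg per sample) was given fragment at 200 µM or vehicle for 3 h, in triplicate. It then received Biotin-Ahx-Ub-VS at 0.5 µM final for 1 h. Labelled DUBs were NeutrAvidin-enriched, digested with LysC and trypsin, and run by diaPASEF LC-MS/MS. Values are average log2 fragment/vehicle ratios by unpaired t-test on global-median-normalised Spectronaut quantities of proteins with ≥2 unique peptides.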

[2] = target: USP46 (UniProt P62068)
Chain of USP46 (P62068 whole entry): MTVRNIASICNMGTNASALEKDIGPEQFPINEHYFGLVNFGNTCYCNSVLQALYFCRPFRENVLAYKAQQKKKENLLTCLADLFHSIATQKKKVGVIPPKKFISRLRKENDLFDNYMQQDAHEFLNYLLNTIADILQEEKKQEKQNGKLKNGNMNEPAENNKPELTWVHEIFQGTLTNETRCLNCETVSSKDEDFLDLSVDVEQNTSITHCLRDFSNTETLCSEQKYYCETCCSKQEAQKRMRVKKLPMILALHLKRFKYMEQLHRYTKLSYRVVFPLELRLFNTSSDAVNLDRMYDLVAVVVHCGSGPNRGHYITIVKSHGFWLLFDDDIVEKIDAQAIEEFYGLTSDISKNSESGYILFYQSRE
In short: as §1

[3] = target: T2, USP47 (UniProt Q96K76)
T2 sequence (whole entry): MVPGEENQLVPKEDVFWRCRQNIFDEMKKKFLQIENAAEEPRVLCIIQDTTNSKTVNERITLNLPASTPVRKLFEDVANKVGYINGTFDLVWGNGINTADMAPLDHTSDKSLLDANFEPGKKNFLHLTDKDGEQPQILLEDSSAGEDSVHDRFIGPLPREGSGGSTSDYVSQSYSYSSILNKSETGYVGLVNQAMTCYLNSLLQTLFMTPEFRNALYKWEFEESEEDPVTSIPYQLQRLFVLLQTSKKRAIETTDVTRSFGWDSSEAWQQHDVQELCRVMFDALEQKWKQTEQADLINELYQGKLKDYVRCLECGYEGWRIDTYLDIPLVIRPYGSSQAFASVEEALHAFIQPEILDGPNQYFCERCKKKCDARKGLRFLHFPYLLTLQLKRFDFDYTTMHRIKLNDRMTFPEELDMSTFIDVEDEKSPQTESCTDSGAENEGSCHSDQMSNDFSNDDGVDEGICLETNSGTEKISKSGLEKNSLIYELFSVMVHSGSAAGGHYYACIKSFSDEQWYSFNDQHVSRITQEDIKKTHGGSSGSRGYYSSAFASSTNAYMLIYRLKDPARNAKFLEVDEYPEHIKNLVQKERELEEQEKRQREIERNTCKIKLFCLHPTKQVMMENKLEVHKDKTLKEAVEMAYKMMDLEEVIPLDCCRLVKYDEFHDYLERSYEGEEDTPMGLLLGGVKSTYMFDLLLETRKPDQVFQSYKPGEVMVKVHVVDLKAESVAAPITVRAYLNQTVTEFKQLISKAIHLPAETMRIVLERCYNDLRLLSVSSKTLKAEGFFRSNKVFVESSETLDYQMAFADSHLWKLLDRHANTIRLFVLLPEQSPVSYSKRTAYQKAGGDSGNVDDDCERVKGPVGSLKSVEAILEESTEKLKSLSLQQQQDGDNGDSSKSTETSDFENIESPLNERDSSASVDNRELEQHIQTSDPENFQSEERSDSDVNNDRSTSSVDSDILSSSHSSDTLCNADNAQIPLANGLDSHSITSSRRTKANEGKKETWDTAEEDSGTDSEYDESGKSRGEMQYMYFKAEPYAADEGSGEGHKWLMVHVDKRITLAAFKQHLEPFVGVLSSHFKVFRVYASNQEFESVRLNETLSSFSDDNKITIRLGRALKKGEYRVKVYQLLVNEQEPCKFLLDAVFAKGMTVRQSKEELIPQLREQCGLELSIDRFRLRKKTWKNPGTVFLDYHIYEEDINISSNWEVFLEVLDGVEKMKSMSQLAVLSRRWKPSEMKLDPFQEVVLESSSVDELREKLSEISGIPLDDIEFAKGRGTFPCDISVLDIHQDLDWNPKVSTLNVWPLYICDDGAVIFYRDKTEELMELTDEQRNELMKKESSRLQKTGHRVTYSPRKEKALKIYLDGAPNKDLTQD
In short: as §1

[4] = target: T3, USP48 (UniProt Q86UV5)
T3 sequence (whole entry): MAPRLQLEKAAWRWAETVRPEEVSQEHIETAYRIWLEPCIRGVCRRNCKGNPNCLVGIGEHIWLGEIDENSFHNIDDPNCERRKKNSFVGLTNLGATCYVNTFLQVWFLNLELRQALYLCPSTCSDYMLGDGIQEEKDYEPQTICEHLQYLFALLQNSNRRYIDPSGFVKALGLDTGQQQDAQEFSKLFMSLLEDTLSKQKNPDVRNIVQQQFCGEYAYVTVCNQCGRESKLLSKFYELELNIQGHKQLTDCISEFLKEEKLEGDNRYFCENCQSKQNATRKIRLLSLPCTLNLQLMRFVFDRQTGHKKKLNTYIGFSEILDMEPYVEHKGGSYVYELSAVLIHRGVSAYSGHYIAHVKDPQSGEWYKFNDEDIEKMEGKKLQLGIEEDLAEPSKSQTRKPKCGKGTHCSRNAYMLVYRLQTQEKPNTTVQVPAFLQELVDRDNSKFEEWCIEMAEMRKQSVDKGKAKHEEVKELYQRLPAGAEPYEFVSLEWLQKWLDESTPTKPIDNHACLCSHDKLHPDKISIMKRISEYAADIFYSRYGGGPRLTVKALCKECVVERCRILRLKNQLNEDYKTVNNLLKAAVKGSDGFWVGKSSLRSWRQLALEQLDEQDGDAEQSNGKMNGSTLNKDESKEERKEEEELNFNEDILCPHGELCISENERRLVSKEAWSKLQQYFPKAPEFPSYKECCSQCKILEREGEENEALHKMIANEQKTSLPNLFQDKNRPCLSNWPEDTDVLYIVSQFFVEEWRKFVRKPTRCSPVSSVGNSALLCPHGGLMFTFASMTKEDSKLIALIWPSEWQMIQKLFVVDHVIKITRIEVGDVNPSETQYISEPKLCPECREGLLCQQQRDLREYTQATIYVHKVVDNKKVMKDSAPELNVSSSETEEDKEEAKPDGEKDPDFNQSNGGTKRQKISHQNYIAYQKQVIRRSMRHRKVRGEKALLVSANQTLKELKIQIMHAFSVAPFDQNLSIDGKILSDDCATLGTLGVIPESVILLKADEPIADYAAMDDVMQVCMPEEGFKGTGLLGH
In short: as §1

[5] = target: T4, USP5 (UniProt P45974)
T4 sequence (whole entry): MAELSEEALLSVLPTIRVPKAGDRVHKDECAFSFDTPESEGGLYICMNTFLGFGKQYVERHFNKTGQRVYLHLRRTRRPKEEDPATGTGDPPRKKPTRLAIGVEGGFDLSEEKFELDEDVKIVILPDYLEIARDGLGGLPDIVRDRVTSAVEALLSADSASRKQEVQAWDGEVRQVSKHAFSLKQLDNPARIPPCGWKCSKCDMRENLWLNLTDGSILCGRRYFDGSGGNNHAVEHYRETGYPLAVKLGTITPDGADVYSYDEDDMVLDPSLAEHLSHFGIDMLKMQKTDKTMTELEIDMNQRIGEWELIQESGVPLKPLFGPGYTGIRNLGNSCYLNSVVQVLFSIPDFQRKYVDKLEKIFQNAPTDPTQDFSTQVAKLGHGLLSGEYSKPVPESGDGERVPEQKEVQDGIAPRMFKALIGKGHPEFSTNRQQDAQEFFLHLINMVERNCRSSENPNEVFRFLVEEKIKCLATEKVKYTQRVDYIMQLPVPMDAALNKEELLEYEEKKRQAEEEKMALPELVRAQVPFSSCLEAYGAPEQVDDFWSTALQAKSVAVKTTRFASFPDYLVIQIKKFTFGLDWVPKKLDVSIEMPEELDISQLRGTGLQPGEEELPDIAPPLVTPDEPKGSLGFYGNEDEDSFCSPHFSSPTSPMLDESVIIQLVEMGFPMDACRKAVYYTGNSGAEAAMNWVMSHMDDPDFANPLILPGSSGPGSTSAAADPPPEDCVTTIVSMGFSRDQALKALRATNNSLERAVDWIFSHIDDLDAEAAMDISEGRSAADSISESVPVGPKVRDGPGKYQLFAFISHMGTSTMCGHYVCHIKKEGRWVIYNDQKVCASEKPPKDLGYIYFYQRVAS
In short: as §1

[6] = target: USP54 (UniProt Q70EL1)
In short: as §1

[7] = target: USP7 (UniProt Q93009)
Chain of USP7 (Q93009 whole entry, looked up): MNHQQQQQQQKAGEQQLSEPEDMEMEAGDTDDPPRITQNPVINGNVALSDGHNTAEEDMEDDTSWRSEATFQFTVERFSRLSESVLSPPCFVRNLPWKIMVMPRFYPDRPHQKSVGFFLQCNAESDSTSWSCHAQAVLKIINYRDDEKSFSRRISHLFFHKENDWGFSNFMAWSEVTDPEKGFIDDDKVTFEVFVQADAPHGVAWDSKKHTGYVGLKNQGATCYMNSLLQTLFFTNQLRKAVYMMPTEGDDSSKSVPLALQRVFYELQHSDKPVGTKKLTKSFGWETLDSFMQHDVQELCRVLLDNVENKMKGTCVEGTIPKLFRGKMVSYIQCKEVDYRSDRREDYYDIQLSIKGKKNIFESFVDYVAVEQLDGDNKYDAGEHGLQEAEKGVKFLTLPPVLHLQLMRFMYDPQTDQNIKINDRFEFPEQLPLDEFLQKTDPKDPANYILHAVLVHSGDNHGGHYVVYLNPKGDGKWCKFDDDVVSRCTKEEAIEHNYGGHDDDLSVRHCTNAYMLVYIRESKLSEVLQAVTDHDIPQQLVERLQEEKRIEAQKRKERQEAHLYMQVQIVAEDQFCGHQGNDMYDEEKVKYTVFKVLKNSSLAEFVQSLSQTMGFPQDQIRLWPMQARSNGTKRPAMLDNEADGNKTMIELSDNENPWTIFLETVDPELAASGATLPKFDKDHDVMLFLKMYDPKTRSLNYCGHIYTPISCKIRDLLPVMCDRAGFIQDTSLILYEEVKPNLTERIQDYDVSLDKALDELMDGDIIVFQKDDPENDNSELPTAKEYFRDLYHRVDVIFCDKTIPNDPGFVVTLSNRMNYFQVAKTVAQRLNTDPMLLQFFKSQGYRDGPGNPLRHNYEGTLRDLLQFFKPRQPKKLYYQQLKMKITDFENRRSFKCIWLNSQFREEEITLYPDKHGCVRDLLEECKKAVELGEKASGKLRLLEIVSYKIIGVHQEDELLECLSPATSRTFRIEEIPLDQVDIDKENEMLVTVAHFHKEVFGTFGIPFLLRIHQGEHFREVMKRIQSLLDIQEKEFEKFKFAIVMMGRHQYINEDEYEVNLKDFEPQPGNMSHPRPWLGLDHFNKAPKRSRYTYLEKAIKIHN
In short: as §1

[8] = target: T5, USP8 (UniProt P40818)
T5 sequence (whole entry): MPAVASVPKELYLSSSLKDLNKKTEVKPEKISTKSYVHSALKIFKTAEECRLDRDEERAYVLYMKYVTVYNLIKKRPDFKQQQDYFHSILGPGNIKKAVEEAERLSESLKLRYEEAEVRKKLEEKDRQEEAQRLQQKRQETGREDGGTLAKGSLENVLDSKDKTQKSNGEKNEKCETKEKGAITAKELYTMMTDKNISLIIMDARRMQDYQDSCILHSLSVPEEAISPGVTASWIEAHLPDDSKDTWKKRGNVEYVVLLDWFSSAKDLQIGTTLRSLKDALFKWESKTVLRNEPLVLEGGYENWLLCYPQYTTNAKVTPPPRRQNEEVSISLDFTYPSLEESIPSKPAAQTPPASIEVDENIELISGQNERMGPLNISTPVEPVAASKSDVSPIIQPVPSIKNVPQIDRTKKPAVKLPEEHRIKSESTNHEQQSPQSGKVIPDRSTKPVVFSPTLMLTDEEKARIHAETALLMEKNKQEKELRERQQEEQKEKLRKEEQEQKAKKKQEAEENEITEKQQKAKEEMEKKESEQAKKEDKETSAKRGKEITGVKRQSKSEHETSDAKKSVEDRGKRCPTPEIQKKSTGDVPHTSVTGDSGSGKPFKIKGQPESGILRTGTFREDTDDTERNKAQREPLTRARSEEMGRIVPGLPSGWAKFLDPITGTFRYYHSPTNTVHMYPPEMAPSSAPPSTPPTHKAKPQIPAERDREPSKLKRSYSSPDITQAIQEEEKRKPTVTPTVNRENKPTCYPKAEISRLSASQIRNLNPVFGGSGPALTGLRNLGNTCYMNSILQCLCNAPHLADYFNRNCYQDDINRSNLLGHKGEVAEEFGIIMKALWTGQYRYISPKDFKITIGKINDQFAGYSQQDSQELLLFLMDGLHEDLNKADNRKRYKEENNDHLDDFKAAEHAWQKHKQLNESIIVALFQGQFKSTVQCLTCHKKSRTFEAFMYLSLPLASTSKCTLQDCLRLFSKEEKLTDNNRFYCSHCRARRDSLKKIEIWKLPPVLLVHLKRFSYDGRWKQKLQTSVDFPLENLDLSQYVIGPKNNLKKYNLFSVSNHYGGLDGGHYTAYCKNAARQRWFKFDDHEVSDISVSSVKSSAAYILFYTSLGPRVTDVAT
In short: as §1

[9] = target: USP9X (UniProt Q93008)
Chain of USP9X (Q93008 whole entry): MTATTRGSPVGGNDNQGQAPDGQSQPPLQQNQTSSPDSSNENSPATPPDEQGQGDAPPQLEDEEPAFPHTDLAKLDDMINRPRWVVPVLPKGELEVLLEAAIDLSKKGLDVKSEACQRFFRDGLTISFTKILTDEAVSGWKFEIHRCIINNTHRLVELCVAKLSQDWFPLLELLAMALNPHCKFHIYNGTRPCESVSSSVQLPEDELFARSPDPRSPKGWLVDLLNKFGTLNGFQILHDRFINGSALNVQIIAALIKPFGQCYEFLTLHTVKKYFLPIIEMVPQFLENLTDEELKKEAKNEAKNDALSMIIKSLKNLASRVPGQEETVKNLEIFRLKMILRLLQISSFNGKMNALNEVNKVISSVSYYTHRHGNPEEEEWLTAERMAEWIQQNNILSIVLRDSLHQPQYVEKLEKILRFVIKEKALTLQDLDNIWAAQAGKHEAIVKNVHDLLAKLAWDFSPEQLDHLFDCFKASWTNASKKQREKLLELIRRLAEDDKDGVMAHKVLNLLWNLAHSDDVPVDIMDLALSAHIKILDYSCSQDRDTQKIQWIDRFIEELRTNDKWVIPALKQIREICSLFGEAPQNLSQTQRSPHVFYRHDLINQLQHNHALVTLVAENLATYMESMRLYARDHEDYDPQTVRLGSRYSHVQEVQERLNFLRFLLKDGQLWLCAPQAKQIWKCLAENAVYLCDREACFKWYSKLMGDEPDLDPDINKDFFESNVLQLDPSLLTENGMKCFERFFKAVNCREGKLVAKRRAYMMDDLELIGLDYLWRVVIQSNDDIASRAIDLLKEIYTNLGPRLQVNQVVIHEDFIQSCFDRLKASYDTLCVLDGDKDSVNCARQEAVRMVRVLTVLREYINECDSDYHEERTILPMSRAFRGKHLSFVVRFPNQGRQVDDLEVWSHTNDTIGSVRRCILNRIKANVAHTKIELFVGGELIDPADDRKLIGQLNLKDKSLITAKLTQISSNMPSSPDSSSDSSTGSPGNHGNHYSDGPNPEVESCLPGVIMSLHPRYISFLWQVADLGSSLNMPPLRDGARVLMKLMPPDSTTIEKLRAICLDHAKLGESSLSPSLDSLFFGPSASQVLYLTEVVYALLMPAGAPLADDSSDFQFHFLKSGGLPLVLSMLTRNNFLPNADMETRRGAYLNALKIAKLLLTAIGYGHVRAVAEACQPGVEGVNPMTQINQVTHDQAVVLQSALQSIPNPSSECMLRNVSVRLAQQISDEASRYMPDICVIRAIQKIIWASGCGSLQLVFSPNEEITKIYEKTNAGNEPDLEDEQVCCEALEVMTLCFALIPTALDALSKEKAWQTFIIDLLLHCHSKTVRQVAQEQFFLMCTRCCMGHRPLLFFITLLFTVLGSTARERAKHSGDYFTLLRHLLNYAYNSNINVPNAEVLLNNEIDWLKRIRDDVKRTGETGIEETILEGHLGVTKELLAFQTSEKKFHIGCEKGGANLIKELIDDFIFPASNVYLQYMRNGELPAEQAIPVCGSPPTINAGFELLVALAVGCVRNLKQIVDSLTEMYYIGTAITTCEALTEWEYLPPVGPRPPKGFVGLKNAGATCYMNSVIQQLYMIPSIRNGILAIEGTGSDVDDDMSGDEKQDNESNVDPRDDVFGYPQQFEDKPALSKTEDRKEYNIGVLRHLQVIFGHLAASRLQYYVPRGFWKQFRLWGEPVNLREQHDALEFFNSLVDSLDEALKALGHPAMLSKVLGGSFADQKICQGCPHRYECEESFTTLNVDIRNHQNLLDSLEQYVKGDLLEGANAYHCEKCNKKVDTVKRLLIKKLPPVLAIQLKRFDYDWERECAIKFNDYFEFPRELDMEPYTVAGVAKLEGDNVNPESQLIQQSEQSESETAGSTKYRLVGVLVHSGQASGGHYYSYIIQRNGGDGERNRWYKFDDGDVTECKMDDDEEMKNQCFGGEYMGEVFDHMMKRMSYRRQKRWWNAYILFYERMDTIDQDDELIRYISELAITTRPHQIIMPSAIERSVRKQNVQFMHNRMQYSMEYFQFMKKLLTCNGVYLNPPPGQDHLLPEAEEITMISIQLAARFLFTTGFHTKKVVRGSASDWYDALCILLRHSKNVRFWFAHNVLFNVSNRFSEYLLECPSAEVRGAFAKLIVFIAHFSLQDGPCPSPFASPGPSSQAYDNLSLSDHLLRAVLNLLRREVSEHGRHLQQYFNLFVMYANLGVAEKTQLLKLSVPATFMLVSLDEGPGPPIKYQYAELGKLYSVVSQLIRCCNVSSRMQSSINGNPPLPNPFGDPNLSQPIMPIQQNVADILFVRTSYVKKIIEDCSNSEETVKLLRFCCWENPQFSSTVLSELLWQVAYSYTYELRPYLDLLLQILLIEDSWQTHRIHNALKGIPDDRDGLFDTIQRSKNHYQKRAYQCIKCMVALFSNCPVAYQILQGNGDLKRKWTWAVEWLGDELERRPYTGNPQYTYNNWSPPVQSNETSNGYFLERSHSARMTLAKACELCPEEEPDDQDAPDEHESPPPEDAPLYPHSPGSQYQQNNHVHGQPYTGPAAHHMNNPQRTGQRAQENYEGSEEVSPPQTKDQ
In short: as §1

[10] = target: UniProt O00487
Chain of UniProt O00487 (O00487 whole entry): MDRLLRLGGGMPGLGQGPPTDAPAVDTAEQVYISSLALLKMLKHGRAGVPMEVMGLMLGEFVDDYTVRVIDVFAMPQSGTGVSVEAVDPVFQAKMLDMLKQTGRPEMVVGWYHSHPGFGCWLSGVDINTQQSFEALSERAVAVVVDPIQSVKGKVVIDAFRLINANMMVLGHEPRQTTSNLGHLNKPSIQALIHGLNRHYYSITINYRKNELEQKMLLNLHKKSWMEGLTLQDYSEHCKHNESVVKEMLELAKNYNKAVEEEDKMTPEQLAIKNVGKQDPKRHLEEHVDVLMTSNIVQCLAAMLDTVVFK
In short: as §1

Measured: log2 ratio of Biotin-Ahx-Ub-VS probe labelling

CC1Cc2ccccc2N1C(=O)CCl (stereo not given)
active: [7] -1.33
inactive: [1] -0.0391 | [2] -0.226 | [3] -0.675 | [4] -0.686 | [5] 0.363 | [6] 0.538 | [8] -0.238 | [9] -0.267 | [10] -0.194
